Results taken from PubChem BioAssay AID720708 (National Center for Advancing Translational Sciences (NCATS), 2013).
Screen size: about 360,000 compounds; about 660 (0.18%) were called active. About 2% were inconclusive and are not listed. The call rests on the fitted dose curve; in most records, active means well fitted inhibition curve with a large enough effect; inconclusive means small, poorly fitted or top-dose-only effect; inactive means no such curve, though single readings can be large or run the other way. The entries come from a sample that favours actives as a whole. Entries that show only a call come without a potency.

Each compound was assayed against Rap guanine nucleotide exchange factor 4 (Homo sapiens) (UniProt Q8WZA2) (assay: qHTS for Antagonist of cAMP-regulated guanine nucleotide exchange factor 2 (EPAC2): primary screen). Details: EPAC2 GEF exchange of Rap1B-BODIPY-GDP, fluorescence; series mostly up to 114 µM.
Rap guanine nucleotide exchange factor 4 (Homo sapiens), sequence (Q8WZA2 whole entry, looked up): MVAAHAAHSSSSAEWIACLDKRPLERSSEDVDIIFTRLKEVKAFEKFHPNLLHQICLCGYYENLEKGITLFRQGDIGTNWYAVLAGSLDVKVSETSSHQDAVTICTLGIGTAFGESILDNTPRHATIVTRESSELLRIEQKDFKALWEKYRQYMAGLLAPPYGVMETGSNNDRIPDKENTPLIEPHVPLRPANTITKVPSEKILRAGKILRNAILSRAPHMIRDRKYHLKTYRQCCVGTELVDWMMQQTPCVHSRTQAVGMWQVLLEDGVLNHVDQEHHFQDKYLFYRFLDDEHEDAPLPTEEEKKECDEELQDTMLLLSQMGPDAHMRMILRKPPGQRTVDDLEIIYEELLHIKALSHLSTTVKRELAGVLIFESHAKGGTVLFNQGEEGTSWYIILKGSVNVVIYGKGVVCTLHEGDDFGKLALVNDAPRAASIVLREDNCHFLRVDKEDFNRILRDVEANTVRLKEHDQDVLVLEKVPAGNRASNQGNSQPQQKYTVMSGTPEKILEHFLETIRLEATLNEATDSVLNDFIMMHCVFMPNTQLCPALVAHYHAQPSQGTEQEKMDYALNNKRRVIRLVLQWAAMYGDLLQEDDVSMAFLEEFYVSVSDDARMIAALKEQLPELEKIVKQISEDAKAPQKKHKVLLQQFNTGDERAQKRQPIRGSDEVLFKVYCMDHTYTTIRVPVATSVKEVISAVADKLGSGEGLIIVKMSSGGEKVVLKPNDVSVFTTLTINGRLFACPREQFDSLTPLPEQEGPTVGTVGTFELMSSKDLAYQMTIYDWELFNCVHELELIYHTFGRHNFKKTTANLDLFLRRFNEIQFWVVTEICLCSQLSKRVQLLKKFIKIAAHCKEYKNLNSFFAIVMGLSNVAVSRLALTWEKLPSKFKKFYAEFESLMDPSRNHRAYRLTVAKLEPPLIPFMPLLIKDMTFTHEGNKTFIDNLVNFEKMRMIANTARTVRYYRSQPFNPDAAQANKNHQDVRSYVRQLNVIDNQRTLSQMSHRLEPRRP
From the text: In multi-cellular eukaryotic organisms, the effects of cAMP are transduced by two ubiquitously-expressed intracellular cAMP receptors, the classic protein kinase A/cAMP-dependent protein kinase (PKA/cAPK) and the more recently discovered exchange protein directly activated by cAMP/cAMP-regulated guanine nucleotide exchange factor (EPAC/cAMP-GEF). Both PKA and EPAC are ubiquitously expressed in all tissues, and an increase in intracellular cAMP levels will lead to the activation of both PKA and EPAC. Therefore, careful dissections of the individual role and relative contribution of EPAC and PKA within the overall cAMP signaling in various model systems are critical for further elucidating the mechanism of cAMP signaling. To date no EPAC-specific antagonists and agonist, as well as isoform-specific agonists have been reported, and developing EPAC-specific pharmacological probes to determine the physiological functions that EPAC play in the overall cAMP-mediated signaling remains a major challenge within the research field. Furthermore, identified regulators of EPAC may lead to new mechanism-based therapeutic strategies specifically targeting the EPAC / cAMP-signaling components as EPAC has been implicated to play important roles in major human pathological conditions such as diabetes, heart disease, and cancer.
This qHTS will be used to screen the Molecular Libraries Small Molecule Repository (MLSMR) as a concentration-titration series using the NCGC unique quantitative screening (qHTS) platform to find inhibitors for EPAC2. In addition, this assay will also be used as a counterscreen for the EPAC1 qHTS. This fluorescent based assay is developed and validated for EPAC2 that measures exchange using EPAC effector Rap1 complex with BODIPY-GDP, a GDP analog with a tethered fluorophores. Inhibitors are identified by monitoring the change in fluorescence signal as the exchanged free BODIPY-GDP has a reduced fluorescence compared to Rap1-bound BODIPY-GDP. Decrease in signal (inhibition) is the desired outcome for the EPAC2 antagonist while no activity in this assay is desired for the EPAC1 antagonist counterscreen.
NIH Chemical Genomics Center [NCGC]
NIH Molecular Libraries Probe Centers Network [MLPCN]
Assay Submitter (PI): Xiaodong Cheng, The University of Texas, Medical Branch
Briefly, three uL of reagents (100 nM EPAC2, 250 nM RAP1B-BODIPY-GDP, 50 uM GDP) were dispensed into a 1536-well Greiner black solid-bottom medium binding assay plate. Controls and test compounds (23 nL) were transferred to the plate via a Kalypsys pin tool equipped with a 1536-pin array. The plates were centrifuged at 1,000 rpm for 15 seconds followed by 5 minute incubation at room temperature. The assay plates were read at 5 minute intervals for 30 minutes in the ViewLux plate reader using 480nm excitation and 540nm emission filters. The results were normalized to the agonist positive control ATA and DMSO.
Further: nearly all actives have a fitted effect of over 45% in size.
Potency means the concentration at half of the fitted maximal effect.

Compound | Potency
O=C1N[C@H](Cc2ccccc2)C(=O)N[C@H]1Cc1cn(S(=O)(=O)c2ccccc2)c2ccccc12 | inactive
Cc1cccc(C)c1NC1=NC(=S)N(c2ccc(N(C)C)cc2)C1(C)C | inactive
COc1ccccc1C(CNC(=O)c1ccc(C)c(S(=O)(=O)N2CCCCC2)c1)N(C)C (centres undefined) | inactive
CNC(=O)c1csc(Cc2c(Cl)sc3ccc(Cl)cc23)n1 | 8.91 µM (active)
O=C1OCCOC2CCCc3oc(-c4ccccc4)c1c32 (centres undefined) | inactive
N#Cc1c(-c2ccccc2)nc(SCc2cccc(C(F)(F)F)c2)[nH]c1=O | 39.8 µM (active)
O=S(=O)(Nc1cccc(-c2ccc(N3CCOCC3)nn2)c1)c1ccc(Cl)c(Cl)c1 | inactive
CCC(=O)N1CCc2cc(S(=O)(=O)NC(C(=O)N3CCc4ccccc4C3)C(C)C)ccc21 (centres undefined) | inactive
COc1ccc(C(=O)c2c(C)oc3cc([N+](=O)[O-])c(O)c([N+](=O)[O-])c23)cc1 | inactive
O=c1nc(N/N=C/c2ccco2)cn[nH]1 | inactive
COc1ccccc1C1CC(=O)n2c(nc(-c3ccccc3)c2-c2ccccc2)S1 (centres undefined) | inactive
CCOc1ccc(CCNC(=O)C(CC)n2nc(C)n3c(cc4sccc43)c2=O)cc1OCC (centres undefined) | inactive
COc1ccc(C(CCN(Cc2ccc(OC)c(OC)c2)C(=O)CCl)c2ccccc2)cc1 (centres undefined) | inactive
Cc1cc(C(=O)CC#N)c(C)n1-c1c(C)n(C)n(-c2ccccc2)c1=O | inactive
CCOCCCNC(=O)Cc1cc(=O)[nH]c(=O)[nH]1 | inactive
O=C(Cn1cc(C(=O)C2CC2)c2ccccc21)Nc1ccccc1Cl | inactive
CCN1CC=C2C(C#N)=C(N)C(C#N)(C#N)[C@H](c3ccoc3)[C@H]2C1 | inactive
C/C(=N\N(C)C)c1ccc(OCCOc2ccc([N+](=O)[O-])cc2)cc1 | inactive
NC(Cc1ccccc1)c1csc(Nc2cc(Oc3ccccc3)ncn2)n1 (centres undefined) | inactive
CN[C@H]1C[C@H]2c3cc(Oc4ccccc4C)ccc3CCN2C(=O)[C@H]1[C@H](C)O | inactive
Cc1cccc(N2CCN(C(=O)c3cnn4c(C(F)F)cc(-c5ccccc5)nc34)CC2)c1C | inactive
O=C(NCc1ccccc1)C1CNCC(C(=O)NCc2ccccc2)C1 (centres undefined) | inactive
Cc1cccc(NS(=O)(=O)c2ccc(C(=O)NCC(C)(C)N3CCOCC3)cc2)c1C | inactive
CCCCNC(=O)OC(C)CNC(=O)OC (centres undefined) | inactive
Oc1c(Cl)cc(Cl)c(Cl)c1Cc1c(O)c(Cl)cc(Cl)c1Cl | 31.6 µM (active)

Compound | Potency
OCCC#Cc1ccc(N2C(c3ccsc3)=Cc3ccc(F)cc3C2c2c[nH]c3ccccc23)cc1 (centres undefined) | inactive
O=S(=O)(/N=C(/Nc1ccccc1)c1ccccc1)c1cccs1 | inactive
CCCCCC1CCC(c2nnc(SCC(C)=O)o2)CC1 (centres undefined) | inactive
C/C(=N\NC(=O)c1cccnc1)c1ccc(-n2ccnc2)cc1 | inactive
COC(=O)[C@@]12C[C@@H](CC(=O)N3CCCCC3)C(=O)N(Cc3ccc4c(c3)OCO4)C1=CCC(C)(C)C2 | inactive
COc1ccc(NC(=O)C2(C)Cc3c(-c4ccc(C(N)=O)cc4)ccnc3O2)cc1 (centres undefined) | inactive
COc1ccccc1NC(=O)CCSc1nnc(-c2ccc(O)cc2)o1 | inactive
COc1ccc(C(C)NC(=O)C23CC4CC(CC(C4)C2)C3)cc1 (centres undefined) | inactive
COc1ccc(NC(=O)C(c2ccncc2)n2c(=O)c(-c3cc4ccccc4[nH]3)nc3ccccc32)cc1 (centres undefined) | inactive
COC(=O)[C@@]12C[C@@H](CC(=O)NCCCCc3ccccc3)C(=O)N(CCc3ccc(OC)c(OC)c3)C1=CCC(C)(C)C2 | inactive
COc1cccc2c(C)c(C(=O)O)[nH]c12 | inactive
COC(=O)c1cc2c(N)c(C(=O)c3ccc(Cl)cc3)sc2nc1C(OC)OC | 79.4 µM (active)
CCCCn1nc(C(=O)OCC(=O)Nc2sccc2C(N)=O)c2ccccc2c1=O | inactive
CCCc1nn2c(=O)cc(CSCC(=O)Nc3cccc(C)c3)nc2s1 | inactive
NC(=O)NC(=O)C(OC(=O)CCNS(=O)(=O)c1ccccc1)c1ccccc1 (centres undefined) | inactive
CC(=O)NNC(=O)c1csc(Cc2c(Cl)sc3ccc(Cl)cc23)n1 | inactive
COc1ccc(Oc2cn[nH]c2-c2ccc(OC)cc2O)cc1 | 56.2 µM (active)
Cc1ccc(NC(=O)CSc2nc(=O)n(CCN(C)C)c3c2CCCC3)c(C)c1 | inactive
O=C(Nc1ccc2c(c1)OCCO2)C1c2ccccc2OCC(=O)N1Cc1ccccn1 (centres undefined) | inactive
O=C(CC1C(=O)NCCN1CC(c1ccccc1)c1ccccc1)NCCc1cn[nH]c1 (centres undefined) | inactive
CCOC(=O)c1c(-c2ccccc2)oc2cc(Br)c(O)c(C=O)c12 | inactive
Cn1ccc(=Nc2ccc(NC(=O)c3ccc(N=c4ccn(C)c5ccc([N+](=O)[O-])cc45)cc3)cc2)cc1 | 22.4 µM (active)
O=[N+]([O-])c1cc(Cl)cc(/C=N/NC(=S)Nc2cc(S(=O)(=O)N3CCOCC3)ccc2Cl)c1O | 56.2 µM (active)
N#C/C(C(=O)N1CCOCC1)=C1/SC(Cc2ccc(F)cc2)C(=O)N1c1ccccc1 (centres undefined) | inactive
Cc1cc(C)c2cc(C#N)c(N3CCNCC3)nc2c1 | inactive

Compound | Potency
CC(=O)OCC(C)n1c(=O)c2ccccc2n1C(C)=O (centres undefined) | inactive
CCc1ccc(Oc2nc([N+](=O)[O-])nn2C)cc1 | inactive
O=c1[nH]cnc(O)c1C(c1ccc(F)cc1)c1c(O)nc[nH]c1=O | inactive
O=C(NCc1ccco1)c1cccc(-c2ccc3nncn3c2)c1 | inactive
CCCN1CC=C2C(C#N)=C(N)C(C#N)(C#N)C(c3cc(OC)ccc3OC)C2C1 (centres undefined) | 39.8 µM (active)
C#CCOCCOCCOCCNc1nc(N2CCN(C(=O)CCCCCCCCCCNC(=O)[C@H]([C@@H](C)CC)n3cc(CCCCN=C(N)N)nn3)CC2)nc(N2CCN(C(=O)CCCCCCCCCCNC(=O)[C@H](CO)n3cc(CCCSC)nn3)CC2)n1 | 50.1 µM (active)
CCOc1ccc(S(=O)(=O)N2CCC(C(=O)NCc3ccccn3)CC2)cc1Cl | inactive
COC(=O)C1=C[C@@H](C(=O)OC)[C@@H]2C3=C(C(=O)[C@]2(C)NC(=O)c2ccccc2)[C@H](C)n2c(=O)n(C)c(=O)n2[C@@H]3C1 | inactive
CC(=O)Cc1nsc(NC(=O)c2ccc(Cl)cc2Cl)n1 | inactive
COc1cccc(C2CC(c3cccs3)=NN2C(=O)CSC2=NCCS2)c1OC (centres undefined) | inactive
CCCNC(=O)C1(C)CCN1C(=O)C1(c2ccccc2)CC1 (centres undefined) | inactive
O=C(c1ccc[nH]c1=S)N1CCN(S(=O)(=O)c2ccc(Br)cc2Cl)CC1 | inactive
Cc1cccc(C)c1NC(=O)C(c1cccc2ccccc12)n1c(=O)c(-c2ccco2)nc2ccccc21 (centres undefined) | inactive
Cc1ccc2cccc([N+](=O)[O-])c2n1 | inactive
CCc1c(C)nc2c(OC)cccc2c1Cl | inactive
O=C1NC2(CCCCC2)N=C1c1ccccc1 | inactive
Cn1nnnc1SCC(=O)NNC(=O)c1ccc(Br)cc1 | inactive
CCN(C(=O)COC(=O)c1c(NC(C)=O)sc(C)c1C)C1CCS(=O)(=O)C1 (centres undefined) | inactive
O=C1COc2ccc(C(=O)COC(=O)CCOc3ccccc3)cc2N1 | inactive
Cc1c(Cl)c([N+](=O)[O-])nn1CC(=O)NCCCN1CCOCC1 | inactive
O=C(Nc1cc(S(=O)(=O)N2CCOCC2)ccc1Cl)c1cc(=O)c2ccccc2o1 | inactive
Cc1c(C(=O)NCC2CC2)sc(=O)n1Cc1cccc(F)c1 | inactive
c1ccc(-c2ccnc3nc(-n4cccc4)nn23)cc1 | inactive
COc1ccc(C(O)C(O)(C(=O)OC(C)C)c2ccc(C)cc2)cc1 (centres undefined) | inactive
COC(=O)c1ccccc1OCC(=O)N1CCN(c2ccc(Cl)cc2)CC1 | inactive

Compound | Potency
O=[N+]([O-])c1ccccc1Nc1ccc(O)cc1 | inactive
COc1cc(OC)cc(C(=O)Nc2nnc(SCC(=O)NCC3CCCO3)s2)c1 (centres undefined) | inactive
CCc1c(-c2ccc(F)cc2)ncn1Cc1cccc(-c2ccccc2)c1 | inactive
C[N+](C)(C)CCNC(=O)c1cc[n+](Cc2ccccc2)c(/C=N/O)c1 | inactive
O=C(c1cccc(S(=O)(=O)N2CCCC2)c1)N(Cc1ccco1)C1CCS(=O)(=O)C1 (centres undefined) | inactive
Cc1cc(C)cc(NC(=O)NC2CCN(CC(=O)Nc3cccc(Cl)c3C)CC2)c1 | inactive
CCNC(=S)N1CCC(c2nc3cc(C)c(C)cc3[nH]2)CC1 | inactive
CCC(C(=O)NC1CCCC1)N(C(=O)c1snc(C(N)=O)c1N)c1ccc2c(c1)OCCO2 (centres undefined) | inactive
CCCCCn1c(SCCC(C)C)nc2c1c(=O)[nH]c(=O)n2C | inactive
COc1ccc(S(=O)(=O)N[C@@H]2C=C[C@@H](CC(=O)N3CCc4ccccc4C3)O[C@@H]2CO)cc1 | inactive
COc1ccc(CN(C)C(=O)CC(c2ccccc2)c2ccccc2)cc1 | 50.1 µM (active)
COc1ccc(CN2C(=O)C(CC(=O)NCCCCc3ccccc3)CC(C(=O)N3CCOCC3)=C2C)cc1 (centres undefined) | inactive
CO[C@@H]1CN(C)C(=O)c2cc(NC(=O)C3CC3)ccc2OC[C@H](C)N(C(=O)CN2CCOCC2)C[C@@H]1C | inactive
CCOCCCNc1c(CC)c(C)c(C#N)c2nc3ccccc3n12 | inactive
Cc1ncc(CO)c(/C=N/NC(=O)c2cccc(S(=O)(=O)N3CCCC3)c2)c1O | inactive
Cc1csc(NC(=O)CSc2nc(=O)n(CCCN(C)C)c3c2CCC3)n1 | inactive
O=C1/C(=C/c2ccc(F)cc2)SC(=S)N1NS(=O)(=O)c1ccccc1 | 70.8 µM (active)
O=C(c1cc(S(=O)(=O)N2CCOCC2)ccc1Cl)N1CCOCC1 | inactive
C=CCNC(=S)NNC(=O)c1ccc(Br)o1 | inactive
CCO/C([O-])=N/c1c[n+](N2CCOCC2)no1 | inactive
COc1ccc(C2CC(c3cccs3)=Nc3ccccc3S2)cc1OC (centres undefined) | inactive
O=C(COc1nc2ccccc2nc1N1CCOCC1)NCC(F)(F)F | inactive
COc1ccccc1N1CCN(C(=O)c2cc(=O)c3cc(C)cc(C)c3o2)CC1 | inactive
Cc1ccc(C)c(-n2ccnc2SCC(N)=O)c1 | inactive
